Screening data deposited in PubChem BioAssay by National Center for Advancing Translational Sciences (NCATS).
NS1 function inh – blocks influenza NS1 protein function; AID 2326; 0.4% of 270,000 active; Potency, µM (highest dose often 46.1 µM), inactives show at the top dose activity, positive = more growth; calls by dose curve; note: actives are rising curves; nearly all actives have a fitted effect of over 50% in size
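A cell-based growth assay was used: compounds that relieve NS1-induced slow growth of budding yeast raise OD600. Assay medium was yeast nitrogen base with ammonium sulphate and -URA supplement, pH 6.0, with 2% galactose.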
Sm TGR inh – blocks Schistosoma mansoni thioredoxin glutathione reductase; Potency, µM (titrated, usually from 114 µM), for inactives: at the highest dose activity change, negative = inhibition, usual class: inhibitors; 3% of 360,000 active; Q962Y6; purified TGR, DTNB reduction, TNB absorbance 405 nm; note: % is set by controls: 0 for no effect and ±100 for the full control effect; nearly all actives have a fitted effect of over 60% in size
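Kinetic colorimetric format: TGR-catalysed, NADPH-driven DTNB reduction monitored via TNB absorbance. Enzyme dispensed at 20 nM; compound exposure 15 min at room temperature before reaction start.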
Pf growth 48h – P. falciparum growth inhibition at 48 hours (one generation) | P. falciparum luciferase growth in erythrocytes, 48 h | Potency, µM (highest dose often 28.7 µM), inactives show at the top dose activity change, negative = inhibition, most hits filed as inhibitors | 5.9% of 310,000 active; note: % is set by controls: 0 for no effect and ±100 for the full control effect
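Luciferase-expressing parasites in RBCs, 2% Hct / 0.1% parasitemia final; RPMI 1640 + 0.5% Albumax; 37 C, 5% CO2, one generation; luminescence read-out, lower signal = inhibition.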
Pf growth 96h – inhibits malaria parasite growth, 96 h | P. falciparum luciferase reporter growth, 96 h | Potency, µM (titrated, usually from 28.7 µM), inactives show at the top dose activity change, negative = inhibition, usual class: inhibitors | 6.9% of 320,000 active | AID 504834; note: % is set by controls: 0 for no effect and ±100 for the full control effect
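Cell-based qHTS: luciferase-tagged P. falciparum in erythrocytes (2% hematocrit, 0.05% parasitemia final) incubated with compounds for 96 hours, 37 C, 5% CO2; luciferase detection reagent then added and luminescence measured.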
AMA1 RON2 block – inhibitors of Plasmodium falciparum AMA1-RON2 interaction; AlphaScreen AMA1-biotinylated RON2 peptide binding; 0.2% of 360,000 active; Potency, µM (series often up to 58.2 µM), for the others: at the top dose activity change, negative = inhibition, most hits filed as inhibitors;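 note: 0% = vehicle wells and -100% = peptide control; nearly all actives have a fitted effect of over 45% in size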
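AMA1 (3D7) with his tag at 25 nM final met compounds first, then biotinylated RON2 peptide at 25 nM; detection used donor plus acceptor beads, 10 µg/mL apiece, read by AlphaScreen after 30 min at room temperature.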
An asterisk follows results filed as active; [ ] = remark or other dose. A selection: hits, their analogues and other compounds. The true share with any hit is near 11%. Unless noted, calls come from the whole dose curve; as a rule, active = well fitted curve in the direction sought with a large enough effect; inconclusive = small, poorly fitted or top-dose-only effect, or another doubt; inactive = no such curve, though single readings can be large; an effect the other way counts as inactive or inconclusive. Potency is the fitted concentration of half-maximal effect.

`CC(=O)Oc1cc(C(=O)OCC(=O)N2CCc3ccccc3C2)cc(OC(C)=O)c1OC(C)=O` gave AMA1 RON2 block 0.32µM*.
Screening Cc1ccc(CNC(=O)c2cc3c(=O)n4ccccc4nc3n(Cc3ccco3)c2=N)cc1 returned NS1 function inh 13%, Sm TGR inh -33%, Pf growth 48h inconclusive and AMA1 RON2 block -2%.
`Cc1ccc(-c2nc(NCCN3CCOCC3)c3ccccc3n2)cc1` gave NS1 function inh -18%, Sm TGR inh -14%[11.4 µM], Pf growth 96h 4.1µM* and AMA1 RON2 block -10%.
`COc1ccc(C(=O)NC(=S)NNC(=O)[C@H]2C[C@@H]2c2ccccc2)cc1OC` gave NS1 function inh 4%, Sm TGR inh -9%, Pf growth 48h inconclusive, Pf growth 96h 1.5µM* and AMA1 RON2 block 14%.
Screening CCN(c1ccccc1)S(=O)(=O)c1ccc(OC)c(NC(=O)c2ccco2)c1 returned AMA1 RON2 block -1%.
For O=C(CCNc1cccc(C(F)(F)F)c1)c1ccco1 the results were NS1 function inh -27%, Sm TGR inh 3.5µM*, Pf growth 48h -9% and AMA1 RON2 block 9%.
Screening Cc1cc(O)ccc1NC(=S)NC(=O)c1cncc(Br)c1 returned NS1 function inh -33%, Sm TGR inh 3%, Pf growth 48h inconclusive, Pf growth 96h -5% and AMA1 RON2 block 165%.
Screening COc1cc(OC)cc(C(=O)NCC(=O)NC(C)c2ccccc2)c1 (stereo not given) returned NS1 function inh 1%, Sm TGR inh 16%, Pf growth 48h -6%, Pf growth 96h -3% and AMA1 RON2 block 7%.
`CSc1ccc(CNC(=O)c2cc3c(=O)n(Cc4ccco4)ccc3nc2C)cc1` gave Sm TGR inh 45µM*.
For O=C1CN(C(=O)CSc2nc3ccccc3c(=O)n2CC2CCCO2)c2ccccc2N1 (stereo not given) the results were Sm TGR inh -7%, Pf growth 48h -21%, Pf growth 96h inconclusive and AMA1 RON2 block 1%.
`Cc1ccc2c(c1)-c1nc(-c3ccccc3)cc(-c3ccccc3)c1CO2` gave Sm TGR inh 5%.
`COc1ccc2c(C)cc(SCC(=O)NC3CCCCC3)nc2c1` gave AMA1 RON2 block 5%.
For O=C(NCCCN1CCOCC1)c1cc(-c2ccco2)nc2ccccc12 the results were AMA1 RON2 block -29%.
Cc1cccc(NC(=O)CSCC(=O)N2CCN(Cc3ccc4c(c3)OCO4)CC2)c1 was read as Sm TGR inh -2%, Pf growth 48h -18%, Pf growth 96h 0% and AMA1 RON2 block 104%.
Screening O=C(NC(=S)Nc1cc(Cl)ccc1O)c1cccc(Br)c1 returned NS1 function inh -70%, Sm TGR inh -4%, Pf growth 48h inconclusive, Pf growth 96h 3.3µM* and AMA1 RON2 block 84%.
`CCN(CC)C(=O)Cn1c(=O)n(Cc2ccc(F)cc2)c(=O)c2sccc21` gave NS1 function inh 17%, Sm TGR inh 6%, Pf growth 48h 9%, Pf growth 96h inconclusive and AMA1 RON2 block 23%.
Screening CC(=O)c1c(C(C)=O)c(C)n(Cc2ccccc2)c1C returned NS1 function inh -7%, Sm TGR inh 2%, Pf growth 48h -26% and AMA1 RON2 block -1%.
For CC(C)CN1CCN(CCCc2ccccc2)C(CCO)C1 (stereo not given) the results were NS1 function inh 16%, Sm TGR inh -6%, Pf growth 48h inconclusive, Pf growth 96h 9.3µM* and AMA1 RON2 block 5%.
For CCOC(=O)c1cnc2c(C)cc(Cl)cc2c1NCCCN1CCOCC1 the results were NS1 function inh 8%, Sm TGR inh inconclusive, Pf growth 48h inconclusive, Pf growth 96h inconclusive and AMA1 RON2 block 0%.
For CC(C)N1C(=O)c2ccccc2C1C(=O)NC1CCCCCC1 (stereo not given) the results were NS1 function inh inconclusive, Sm TGR inh -2%, Pf growth 48h -15%, Pf growth 96h 0.74µM* and AMA1 RON2 block 23%.
Screening Nc1c(Cl)cc(-c2csc(N3CCCC3c3nc4cc(Cl)c(N5CCCCC5)cc4n3CCOCCO)n2)cc1Cl (stereo not given) returned AMA1 RON2 block 13%.
CCCNC(=S)N1CCC(C(=O)c2ccc(Cl)cc2)CC1 was read as NS1 function inh -15%, Sm TGR inh 89µM*, Pf growth 48h inconclusive, Pf growth 96h -3% and AMA1 RON2 block 0%.
For CCOC(=O)CCC(NC(=O)c1ccc(NCN2C(=O)c3ccccc3C2=O)cc1)C(=O)OCC (stereo not given) the results were NS1 function inh 0%, Sm TGR inh 0%[11.4 µM], Pf growth 96h 4.1µM* and AMA1 RON2 block -4%.
Screening O=C(c1ccc([N+](=O)[O-])s1)N1CCN(c2cccc(Cl)c2)CC1 returned NS1 function inh -36%, Sm TGR inh inconclusive, Pf growth 48h inconclusive, Pf growth 96h 12µM* and AMA1 RON2 block inconclusive.
For Cc1ccc(CCNC(=O)CCCn2c(=O)c3ccccc3n(Cc3ccccc3C#N)c2=O)cc1 the results were Sm TGR inh 1%.
Screening O=C(c1ccc(-c2ccccc2)cc1)N1CCCC1 returned NS1 function inh -54%, Sm TGR inh -8%, Pf growth 48h 64%, Pf growth 96h 59% and AMA1 RON2 block 14%.
`Cc1ccc(NC(=O)C2CC3CCC2C3)c(Br)c1` (stereo not given) gave NS1 function inh -1%, Sm TGR inh 3%, Pf growth 48h 95%, Pf growth 96h 12% and AMA1 RON2 block -1%.
O=C(Cn1c2[n+](c3ccccc31)CC(O)CS2)c1ccccc1 (stereo not given) was read as NS1 function inh 1%, Sm TGR inh 11%, Pf growth 48h 2.1µM*, Pf growth 96h 64% and AMA1 RON2 block 2%.
For COc1ccc(CNS(=O)(=O)c2ccc(F)c(C(=O)Nc3ccccc3OC)c2)cc1 the results were Sm TGR inh 2%, Pf growth 48h -6%, Pf growth 96h 2.3µM* and AMA1 RON2 block 0%.
`Cc1cc(=O)[nH]c(Nc2cccc(C(F)(F)F)c2)n1` gave NS1 function inh 9%, Sm TGR inh -11%, Pf growth 48h inconclusive, Pf growth 96h 13µM* and AMA1 RON2 block -2%.
Screening Cc1cc(C)cc(Oc2cc(NC(=O)c3cn(C)nc3C)cc([N+](=O)[O-])c2)c1 returned NS1 function inh -8%, Sm TGR inh 9%, Pf growth 96h 8.3µM* and AMA1 RON2 block -4%.
Screening CCc1ccc(NC(=O)Cn2c(=O)n(CCCCC(=O)NCc3ccccc3Cl)c(=O)c3ccccc32)cc1 returned Sm TGR inh 7%.
